Records with an inconclusive call do not appear. Where a call stands in place of a potency, no number is given. Calls of active or inactive are those of the source. The call rests on the fitted dose curve; in most records, active means well fitted inhibition curve with a large enough effect; inconclusive means small, poorly fitted or top-dose-only effect; inactive means flat fitted curve, though single readings scatter.

The target in this assay is Calcium and integrin-binding protein 1 (Homo sapiens) (UniProt Q99828). Put plainly: Primary qHTS for Identification of Calcium Integrin Binding Protein 1 (CIB1) Competitor (AID 1508620).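 Further: GST tagged CIB1 binding a fluorescein labelled alphaIIb integrin peptide tracer; top concentration of the series differs between compounds.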 The note with it: CIB1-GST / FITC-alphaIIb peptide fluorescence polarization; series mostly up to 114 µM. In short, it runs like this: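 CIB1-GST (1 uM final) and compound incubated 15 min at room temperature before adding FITC-alphaIIb peptide tracer (100 nM final). Competition for binding read by fluorescence polarization (ex 480, em 540) after another 15 min at room temperature.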
Sequence of Calcium and integrin-binding protein 1 (Homo sapiens) (Q99828 whole entry, looked up): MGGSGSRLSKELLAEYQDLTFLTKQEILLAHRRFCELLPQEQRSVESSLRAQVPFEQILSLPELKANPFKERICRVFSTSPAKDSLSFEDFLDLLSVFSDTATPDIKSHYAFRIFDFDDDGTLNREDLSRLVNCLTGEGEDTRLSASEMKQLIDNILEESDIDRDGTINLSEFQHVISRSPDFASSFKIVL
For orientation: qHTS replaces the single test concentration by a dilution series.
Take `O=C(NCCc1nc2ccccc2n1CCOc1ccccc1[N+](=O)[O-])C1CCCCC1`: the Potency result is “inactive”.

For the compound `COc1cc(-c2nc(Nc3ccc(F)c(F)c3)c3ccccc3n2)c(F)cn1`, the Potency entry was “inactive”.

Consider `COc1ccc(-c2ccc(NC(=O)c3cccs3)cn2)cc1`, for which the Potency result is “inactive”.

Consider `CCOC(=O)c1nn(-c2ccccc2)c(=O)c2c(N)sc(C)c12`, for which the Potency result is “inactive”.

For the compound `Cc1cc(NS(=O)(=O)c2ccc(NC(=O)Cc3ccc4ccccc4c3)cc2)no1`, the Potency result is “inactive”.

For the compound `O=C(O)c1ccc2c(c1)C(=O)N([C@]1(C(=O)O)C[C@H]1c1ccccc1)C2=O`, the Potency entry is “inactive”.

Consider `Cn1nnnc1Sc1ncnc2scc(-c3ccc(C(F)(F)F)cc3)c12`, for which the Potency result is “inactive”.

Consider `COc1ccc(CNc2ccc(S(=O)(=O)Nc3nccs3)cc2)c(O)c1`, for which the Potency entry is “inactive”.

With `Cc1cc(C)nc(NC(=S)N2CCN(c3cc(Cl)c(Cl)c(Cl)c3)CC2)c1`, the Potency result is “inactive”.

With `CN(Cc1ncc[nH]1)c1ncnc2ccc(-c3ccc4c(c3)OCO4)cc12`, the Potency entry was “inactive”.

For `Cc1ccccc1S(=O)(=O)N1CCc2cc(-c3nc(NC(=O)Cc4ccc5c(c4)OCO5)sc3C)ccc21`, the Potency entry was “inactive”.

As for `Cc1cc2c(s1)c1cnn(Cc3ccccc3Br)c(=O)c1n2C`, the Potency entry was “inactive”.

`Cc1ccsc1CN(C)c1ncnc2ccc(-c3ccc4c(c3)OCO4)cc12`: the Potency result was “inactive”.

Consider `O=C1NS(=O)(=O)C(c2ccccc2)C1c1ccccc1` (centres undefined), for which the Potency result was “inactive”.

Take `O=C(O)c1ccc(S(=O)(=O)N[C@H](Cc2c[nH]c3ccccc23)C(=O)O)cc1`: the Potency result is “inactive”.

Turning to `O=C1Nc2ccccc2/C1=C\c1cc(Br)c(O)c(Br)c1`, the Potency entry was “inactive”.

For `Cc1cc2c(s1)c1cnn(Cc3c(F)c(F)c(C)c(F)c3F)c(=O)c1n2C`, the Potency entry was “inactive”.

Regarding `COc1ccc(S(=O)(=O)Nc2cc(OC)cc3cccnc23)cc1`, the Potency entry was “inactive”.

`O=C(NCc1ccccc1)Nc1nnc(-c2ccncc2)s1`: the Potency result was “inactive”.

For the compound `COc1cc(O)c(C(CC(=O)N2CCCCCC2)c2ccc3c(c2)OCO3)c(OC)c1` (centres undefined), the Potency result was “inactive”.

Turning to `O=C1c2ccccc2C(=O)c2cc(S(=O)(=O)Nc3cccc4cccnc34)ccc21`, the Potency entry is “inactive”.

Consider `COc1ccc(-c2nc3ccccc3c(=O)n2Cc2ccco2)cc1COc1ccc(NC(C)=O)cc1`, for which the Potency entry was “inactive”.

Turning to `COc1nccc(-c2nc(Nc3ccc(F)c(F)c3)c3ccccc3n2)c1Cl`, the Potency result was “inactive”.

On to `O=S(=O)(c1ccc2c(c1)OCCO2)N1CCN(S(=O)(=O)c2c(F)cccc2F)CC1`, for which the Potency result was “inactive”.

As for `O=c1[nH]c2ccc(S(=O)(=O)N3CCN(S(=O)(=O)c4ccc5c(c4)OCCO5)CC3)cc2[nH]c1=O`, the Potency entry was “inactive”.

As for `O=C(OCC#CCSc1nnc(-c2cccc3ccccc23)o1)c1cccc(F)c1`, the Potency entry was “inactive”.

With `CC(=O)N1CCN(c2ccc(NCc3ccccc3)cc2)CC1`, the Potency entry is “inactive”.

For `COc1cccc(-c2ccc(=O)n(CC(=O)NCCc3ccccc3)n2)c1`, the Potency entry was “inactive”.

For `Cc1ccnc(NC(=S)N2CCN(c3ccc(C(F)(F)F)cc3[N+](=O)[O-])CC2)c1`, the Potency entry is “inactive”.

For the compound `COc1ccccc1-c1no[n+]([O-])c1C#N`, the Potency entry is “inactive”.

Consider `CN(CC(=O)Nc1ccc(N2CCOCC2)cc1)Cc1cccc2ccccc12`, for which the Potency entry is “inactive”.

`O=C(O)c1ccc2c(c1)C(=O)N([C@H](Cc1ccc(C(F)(F)F)cc1)C(=O)O)C2=O`: the Potency result is “inactive”.

As for `COc1cc(C2Nc3ccccc3C(=O)N2Cc2ccccc2)ccc1OCc1ccc(NC(C)=O)cc1` (centres undefined), the Potency result was “inactive”.

On to `c1nc(NCC2CC2)c2cc(-c3ccc4c(c3)OCO4)ccc2n1`, for which the Potency entry is “inactive”.

`CC(C)(C)OC(=O)N1CCN(c2ccc(NCc3ccc(-c4cc(C(F)(F)F)cc(C(F)(F)F)c4)o3)cc2)CC1`: the Potency result was “inactive”.

For `CC(=O)Nc1sc2c(c1-c1cccc(N(C)C)c1)CCNC2`, the Potency result is “inactive”.

On to `O=[S+]([O-])(c1c(F)cccc1F)N1CCN([S+](=O)([O-])c2cccc3nonc23)CC1`, for which the Potency result is “inactive”.

Take `O=C(O)c1cccc(-c2noc(-c3cccc(Cl)c3)n2)c1`: the Potency result is “inactive”.

In the case of `Cc1ccc(NS(=O)(=O)c2cc3c(cc2-c2ccccc2)NC(=O)CO3)cc1C`, the Potency result is “inactive”.

The values are drawn from PubChem BioAssay (NCATS).
